# Screening data (PubChem BioAssay)
# DT40 TDP1 CPT: qHTS for Inhibitors of human tyrosyl-DNA phosphodiesterase 1 (TDP1): qHTS in cells in presence of CPT; chicken DT40 Tdp1-/-;hTDP1 cells + 20 nM CPT, ATP luminescence, 48 h; Potency, µM (series often up to 46.2 µM), hits mostly inhibitors; 420,000 compounds, 12% hits; also: nearly all actives have a fitted effect of over 55% in size
#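 Cell growth measured by CellTiter-Glo luminescence after a minimum 48 h, 37 C compound exposure with 20 nM CPT in Tdp1-knockout DT40 cells stably expressing hTDP1, seeded 400/well; qHTS titration format.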
# ATXN viability: Viability Counterscreen for Primary qHTS for Inhibitors of ATXN expression; Potency, µM (series often up to 56.7 µM), most hits filed as cytotoxic; S2 cells (HEK-293 line with an ATXN2-luciferase reporter) viability, CellTiter-Fluor protease fluorescence, 24 h; AID 651635, 2014; 400,000 compounds, 0.49% hits; also: nearly all actives have a fitted effect of over 40% in size
# HepG2 tox: qHTS for Inhibitors of TGF-b: Cytotox Counterscreen. HepG2 CAGA-GFP viability, ATP luminescence, 18 h. Potency, µM (titrated, usually from 46.1 µM), most hits filed as cytotoxic. 410,000 compounds, 0.76% hits. AID 588856, 2011
#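 HepG2 CAGA-GFP cells (1000/well, DMEM with 1% FBS) received compound, then TGF-beta at 500 pg/mL final, and were incubated 18 hours at 37 degrees C. Viability was read by CellTiter-Glo luminescence. Media-only wells were set as complete cell-killing and DMSO as no toxicity.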
# DT40 TDP1 no CPT: qHTS for Inhibitors of human tyrosyl-DNA phosphodiesterase 1 (TDP1): qHTS in cells in absence of CPT. DT40 Tdp1-/- hTDP1 cells, no CPT, ATP luminescence, 48 h. 420,000 compounds, 15% hits. Potency, µM (titrated, usually from 46.2 µM), hits mostly inhibitors. AID 686978, 2013; also: nearly all actives have a fitted effect of over 55% in size
#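 Chicken DT40 Tdp1-/- cells complemented with human TDP1, screened without camptothecin (DMSO vehicle only), 400 cells/well. Compounds pin-transferred, cells incubated at 37 °C for at least 48 hr. Growth read as ATP-dependent luminescence (CellTiter-Glo, 30 min at RT).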
# TGFb SMAD3 inh: qHTS for Inhibitors of TGF-b; Potency, µM (highest dose often 46.1 µM), actives largely listed as inhibitors; AID 588855, 2011; HepG2 CAGA-GFP TGF-b/SMAD3 reporter, GFP fluorescence, 18 h; TGF-beta stimulated, 500 pg/mL final; 410,000 compounds, 1.2% hits; also: nearly all actives have a fitted effect of over 65% in size
#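 HEPG2 CAGA-GFP reporter cells (1000/well, DMEM with 1% FBS) received compounds, then recombinant TGF-beta at 500 pg/mL final for 18 hours at 37 degrees C. Per-cell GFP summed per well was normalised to unstimulated and stimulated DMSO controls before curve fitting.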
# ATXN2 expr inh: Primary qHTS for Inhibitors of ATXN expression; HEK-293 ATXN2-luciferase reporter, luminescence, 24 h; AID 1745845, 2022; 360,000 compounds, 0.72% hits; Potency, µM (series often up to 57 µM), most hits filed as inhibitors; also: nearly all actives have a fitted effect of over 55% in size
#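 qHTS (up to 57 uM final) was run with 24 h compound exposure of reporter cells at 37 °C. Each well was multiplexed: SteadyGlo luminescence measured ATXN2-luciferase expression after a fluorogenic Gly-Phe-AFC viability readout (25 uM final).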
# A number is an active result; i = inactive; ? = inconclusive; nt = no result shown; [ ] = remark or other dose. An excerpt weighted towards active compounds, which were near 17% of everything screened. Calls follow the shape of the dose curve; as a rule, active = well fitted curve in the direction sought with a large enough effect; inconclusive = small, poorly fitted or top-dose-only effect, or another doubt; inactive = no such curve, though single readings can be large; an effect the other way counts as inactive or inconclusive.
SMILES,DT40 TDP1 CPT,ATXN viability,HepG2 tox,DT40 TDP1 no CPT,TGFb SMAD3 inh,ATXN2 expr inh
CC(=O)C1(c2ccccc2)CCNCC1,i,i,i,i,i,i
Cc1cc(OCC(=O)N2CCC(C(=O)O)(c3ccccc3)CC2)c2c(C)c(C)c(=O)oc2c1,i,i,i,i,i,i
O=[N+]([O-])c1cc(I)c(O)c(I)c1,i,nt,nt,?,nt,nt
COC(=O)C1=C(c2ccc(OCc3ccccc3)cc2)C[C@@H]2CC[C@H]1N2C(=O)NCc1ccc(C(C)(C)C)cc1,12µM,i,i,9.2µM,i,i
O=c1[nH]c(O)c(/C=C2/C=CC(c3cc(Cl)ccc3Cl)=N2)c(=O)[nH]1,5.8µM,i,i,6.5µM,i,i
Cc1ccc(-n2c(/C=C/c3ccccc3)nc3ccccc3c2=O)cc1Cl,?,nt,i,23.1µM,?,nt
O=C1C(=O)c2ccccc2-c2ccccc21,0.52µM,2.8µM,1.3µM,0.58µM,1.1µM,2.5µM
CCOc1ccc(C2CC(c3c(O)n(C)c(=O)n(C)c3=O)=NN2)cc1 (configuration not stated),i,i,i,?,i,i
COC(=O)C1=C(c2cccc(C#N)c2)C[C@@H]2CC[C@H]1N2C(=O)NC(C)C,i,i,i,i,?,i
CCOC(=O)N1CCN(C(=O)Cn2ncc3c4ccccc4n(Cc4ccc(F)cc4)c3c2=O)CC1,1.6µM,?,i,1.8µM,?,?
CSc1ccc(CN2CCN(C(=O)COc3cccc(C)c3)CC2)cc1,16µM,i,i,21µM,?,i
O=C1NCN(c2ccccc2)C12CCN(C(c1ccnc3ccccc13)c1nnnn1-c1ccc3c(c1)OCCO3)CC2 (configuration not stated),?,?,i,16.4µM,?,?
C=CCn1c(O)c(C(C)=NCCc2c[nH]c3ccccc23)c(=O)[nH]c1=O,i,i,i,i,i,i
COC1=C[C@@H]2C3=C([C@@H]2C1=O)[C@@H](NC(C)=O)CCc1cc(OC)c(OC)c(OC)c13,i,i,i,i,i,i
COCc1c(C(=O)N2CCC(c3ccccc3)CC2)cnn1-c1nccc(-c2cc(C)sc2C)n1,i[9.04 µM],?,nt,?,nt,nt
O=C(c1ccccc1)C(CN1CCCC1)c1ccccc1 (configuration not stated),1.8µM,nt,5.6µM,1.6µM,?,?
COC(=O)C1=C(c2ccc(OC(F)(F)F)cc2)C[C@@H]2CC[C@H]1N2C(=O)NCCCOC(C)C,?,i,i,?,i,i
CS(=O)(=O)c1ccc(C2=C(CNC(=O)c3ccncc3)[C@H]3CC[C@@H](C2)N3CCOc2ccccc2)cc1,i,i,i,i,i,i
Cc1cc(C)cc(Nc2nc3ccc(C)cc3n3cnnc23)c1,i,i,i,?,i,i
C/C(=N\N1CCCCCC1)c1c(O)n(-c2ccc(Cl)cc2)c(=O)[nH]c1=O,?,i,i,21µM,i,i
C=C1C(=O)[C@@]23C[C@H]4[C@@H]5[C@@]6(C)CCC[C@@]57[C@@H]2[C@@H](O)[C@@H]1C[C@H]3[C@H]7N4C6,4.61µM,7.94µM,i,4.11µM,12.6µM,?
COc1ccc(C2=CC(c3ccc4c(c3)OCO4)c3c(c4ccccc4oc3=O)O2)cc1OC (configuration not stated),15µM,?,i,21µM,?,i
O=c1[nH]c2ccccc2n1C1CCNCC1,nt,i,nt,nt,nt,i
c1ccc(N2CCN(c3ncnc4c3nc3n4CCCC3)CC2)cc1,?,nt,i,?,i,nt
NC(=NCc1ccc(Cl)cc1)SCCCc1cnc[nH]1,21µM,nt,nt,?,nt,nt
SMILES,DT40 TDP1 CPT,ATXN viability,HepG2 tox,DT40 TDP1 no CPT,TGFb SMAD3 inh,ATXN2 expr inh
Cc1cc2cc(CNC(=O)Nc3ccc(Cl)c(Cl)c3)ccc2n1C,i,i,i,?,i,i
CCCc1nnc(NC(=O)CCC(=O)N2CCN(Cc3ccc(OC)c(F)c3)CC2)s1,?,i,i,?,i,i
COc1ccc(OC)c(CC(=O)O)c1,i,i,i,i,i,i
CN(C)CC(C(=O)Cc1ccccc1)c1ccccc1 (configuration not stated),0.92µM,nt,i,0.65µM,?,?
O=C1CC(c2ccccc2Br)c2c(c3ccccc3oc2=O)O1 (configuration not stated),i,?,i,i,i,i
COC(=O)C1=C(c2ccc(Cl)c(C(F)(F)F)c2)C[C@@H]2CC[C@H]1N2C,?,i,i,i,i,i
Cc1ccc(N=CN(C)C=Nc2ccc(C)cc2C)c(C)c1,i,i,nt,i,nt,i
CCCCNC(=O)Cn1c(=O)oc2cc(S(=O)(=O)N3CC(C)CC(C)C3)ccc21 (configuration not stated),11.6µM,i,i,?,i,i
COc1ccc(C(c2nnnn2-c2ccc3c(c2)OCCO3)N2CCC3(CC2)C(=O)NCN3c2ccccc2)cc1 (configuration not stated),?,?,i,25.9µM,?,i
COC(=O)C1=C(c2cccc(OC)c2OC)C[C@@H]2CC[C@H]1N2C(=O)NCCNC(C)=O,i,i,i,i,i,i
O=C(COc1ccc(Cl)cc1)N1CCN(Cc2ccc([N+](=O)[O-])cc2)CC1,?,i,i,23µM,?,nt
Cc1cc(C)cc(NC(=S)NC2CC3CCC(C2)N3Cc2ccco2)c1 (configuration not stated),?,i,i,16µM,i,i
O=[N+]([O-])c1cc(C(F)(F)F)c(Cl)c([N+](=O)[O-])c1Nc1ncc(C(F)(F)F)cc1Cl,0.1µM,nt,2.5µM,0.025µM,1.8µM,nt
Nc1nc(N)c2nc(CNc3ccc(C(=O)NC(CCC(=O)O)C(=O)O)cc3)cnc2n1 (configuration not stated),i,nt,i,i,i,i
C[C@@H]([C@@H](O)c1ccccc1)N(C)C(=O)Cc1ccccc1,i,i,i,i,i,i
O=[N+]([O-])c1nccn1CC(O)CN1CC1 (configuration not stated),11.6µM,i,i,10.3µM,i,i
CCCCn1c(O)c(C(C)=NCCc2c[nH]c3ccccc23)c(=O)[nH]c1=O,?,i,i,16µM,?,i
Cc1cc2c(s1)Nc1ccccc1N=C2N1CCN(C)CC1,?,?,i,?,i,i
CN(CCc1ccccc1)C(=O)c1ccc(NC(=O)Cc2cccc([N+](=O)[O-])c2)cc1,?,?,i,?,?,?
O=C(NCC1=C(c2cccc3ccccc23)C[C@@H]2CC[C@H]1N2Cc1ccco1)c1ccc([N+](=O)[O-])cc1,21µM,14µM,i,18µM,?,?
